The full ranking holds about 25,000 sequences; the median of “ln(normalized median fluorescence intensity)” is about 6.7, and the highest 2% start at about 10. What follows is part of a selection rich in the highest values, with near analogues and random picks from the rest.

The text below walks through data of the supplement of paper PMC11417369.

This assay relates to PfHDP1 homeodomain (GST-tagged). Description: gcPBM binding intensity (ln(normalized median fluorescence intensity)); higher = stronger DNA binding. The procedure, abridged:
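Using an Agilent 4 × 180k array, primer-extended double-stranded 36-bp intergenic genomic probes and negative controls were exposed for 1 h to GST-fused P. falciparum DNA-binding domains expressed in E. coli. Binding was carried out in 1× PBS with 1% milk, 0.2 mg/ml BSA, 0.5% salmon testes DNA and 0.03% Triton X-100, and protein was detected with Alexa488 anti-GST antibody and a 488 nm scan. Binding intensity is the highest Masliner-normalised natural-log median intensity across replicate spots of either probe orientation.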
With “TCTTTATGTAAGGTCTTCCACAAAAAAATTAAAAAA [TGCATGCA_negctrl_site229]”, the “gcPBM binding intensity (ln)” value came out at 6.21.

In the case of “ATATTAAAGCCTTTTTGTACATATAAATAAACATAG [XGTACX_site4667]”, the “gcPBM binding intensity (ln)” value came to 6.66.

As to “TTTTTTTTTTTCAATAGTACTTTCCATTTACATATA [XGTACX_site3889]”, the “gcPBM binding intensity (ln)” value is 6.32.

For “ATATCGTTATTTTTATGTACTAAAATATTTAATTAT [XGTACX_site3516]”, the “gcPBM binding intensity (ln)” value was 7.03.

Consider “ATTCTATTCTCCTTCACACACAAAAATATTTCATCA [CACACA_site2360]”, for which the “gcPBM binding intensity (ln)” value amounted to 6.98.

With “TTATGGTGCATGAAATCACACATTGATATATATGCT [CACACA_site5352]”, the “gcPBM binding intensity (ln)” value was 8.81.

For “TTTATATTAGGTCTTGAACGATTTTCATCATTATTA [TGCATGCA_negctrl_site100]”, the “gcPBM binding intensity (ln)” value amounted to 6.04.

With “ATATATAGAATGTGTACACACATATGTATTTATATA [CACACA_site810]”, the “gcPBM binding intensity (ln)” value amounted to 6.7.

Turning to “TTTGTCTGCATACGCACACACGTGTACCATCTTATG [CACACA_site4784]”, the “gcPBM binding intensity (ln)” value was found to be 7.89.

On to “CACGCGCCCGGACACACACACACACCCATATATATA [CACACA_site5251]”, for which the “gcPBM binding intensity (ln)” value was found to be 6.84.

With “TATGAAAAAATATATACACACATAATAAAGGTATAT [CACACA_site3737]”, the “gcPBM binding intensity (ln)” value is 6.42.

For the sequence “CCCTCCCCATGTTTAGTGCAAAAATATTTGAAATTG [GTGCAC_site9873]”, the “gcPBM binding intensity (ln)” value is 10.

For the sequence “TAATATAGAAAATGCATACACACTTTATATATATAT [CACACA_site911]”, the “gcPBM binding intensity (ln)” value came to 8.61.

“AATGTCCTTATTTGCACACACACATATAAGAAATTT [CACACA_site3186]”: the “gcPBM binding intensity (ln)” value amounted to 10.6.

As for “GCTAAAAGTATATGCACACACATATATATGCACATA [CACACA_site1635]”, the “gcPBM binding intensity (ln)” value stood at 11.

Turning to “TAAAAAAAAACATGTGCACACGTTTTATCTACATAA [CACACA_site2336]”, the “gcPBM binding intensity (ln)” value came to 10.8.

As for “TAAAATAAATTGTGCACACATATTTATAAATATGAA [CACACA_site2331]”, the “gcPBM binding intensity (ln)” value was determined as 10.7.

Regarding “TGCTTTTCTTTTTGCACACTTATGCATATATATATA [CACACA_site2583]”, the “gcPBM binding intensity (ln)” value was 10.8.

For the sequence “TTGTTCTAATATATTGCACACGTAAAAATATAGGTA [CACACA_site8195]”, the “gcPBM binding intensity (ln)” value is 10.1.

As to “AAACAATAAAAGATTACACACATATATAGCATATAT [CACACA_site1698]”, the “gcPBM binding intensity (ln)” value is 6.82.

Turning to “AAATGTGAAAAAGAGTGTACCCGACTTGAAATTAAG [XGTACX_site8621]”, the “gcPBM binding intensity (ln)” value was found to be 6.92.

As to “ACTGAAAAAAGAAATACACACATTCTGGATCAGATA [CACACA_site7760]”, the “gcPBM binding intensity (ln)” value came to 6.39.

Turning to “AAACAAATGTATATGTGTACTTATTTTTTTGTATGT [XGTACX_site7134]”, the “gcPBM binding intensity (ln)” value came out at 6.17.

As to “TCCTTATATTGGCACACACACACAATAAAATGAAAA [CACACA_site4715]”, the “gcPBM binding intensity (ln)” value is 7.07.

For “TAATAATCAAACTATACACACATAAATAAATATATA [CACACA_site156]”, the “gcPBM binding intensity (ln)” value is 6.52.
